# HT1080NT lethal = kills 2HG-producing HT-1080-NT fibrosarcoma cells; hit rate 1.6% among 360,000; Potency, µM (top dose mostly 46.1 µM), inactives show at the top dose activity, negative = less viability, usual class: cytotoxic; HT-1080-NT fibrosarcoma viability, CellTiter-Glo ATP luminescence, 48 h;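 also: NT is the 2HG producing partner of a matched IDH1 knockdown line; 0% = DMSO-treated cells and -100% = media-only wells without cells; nearly all actives have a fitted effect of over 55% in size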
#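 Fibrosarcoma NT cells, 750 per well in 5% FBS RPMI, were exposed to compound for 48 hours. Viability: CellTiter-Glo luminescence.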
# TGFb SMAD3 inh = blocks TGF-b signaling. HepG2 CAGA-GFP TGF-b/SMAD3 reporter, GFP fluorescence, 18 h; TGF-beta stimulated, 500 pg/mL final. Potency, µM (highest dose often 46.1 µM), without a hit: top-dose activity, negative = inhibition, most hits filed as inhibitors. hit rate 1.2% among 410,000. AID 588855; also: % is scaled to controls: 0 for no effect and ±100 for the full control effect; nearly all actives have a fitted effect of over 65% in size
#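 Read-out: total well GFP (ex488/em500-530) summed from mean per-cell fluorescence. Cells: HEPG2 CAGA-GFP, 1% FBS DMEM, 18 h at 37 degrees C with 500 pg/mL final TGF-beta. Unstimulated wells served as the full-inhibition control; stimulated DMSO wells = 0%.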
# HT1080 IDH1KD tx = kills HT-1080 cells with IDH1 knockdown | HT-1080 IDH1 knockdown viability, ATP luminescence, 48 h | Potency, µM (series often up to 46.1 µM), for inactives: at the highest dose activity, negative = toxicity, most hits filed as cytotoxic | hit rate 2% among 360,000 | AID 686971;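 also: 0% = DMSO wells and -100% = cell-free medium wells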
#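 In this qHTS, HT-1080 cells depleted of IDH1 are exposed for 48 h at 37 °C to compound titrations. Toxicity is scored from CellTiter-Glo luminescence, with DMSO as full viability and medium alone as none.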
# TDP1 cell noCPT = qHTS for Inhibitors of human tyrosyl-DNA phosphodiesterase 1 (TDP1): qHTS in cells in absence of CPT | DT40 Tdp1-/- hTDP1 cells, no CPT, ATP luminescence, 48 h | Potency, µM (titrated, usually from 46.2 µM), inactives show at the highest dose activity change, negative = growth inhibition, most hits filed as inhibitors | hit rate 15% among 420,000 | AID 686978, 2013; also: % is scaled to controls: 0 for no effect and ±100 for the full control effect; nearly all actives have a fitted effect of over 55% in size
#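 Growth kinetics read by CellTiter-Glo luminescence after ≥48 hr at 37 °C. Cells: DT40 Tdp1-/- stably carrying human TDP1, 400 per well, compound exposure in the absence of CPT (DMSO vehicle).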
# HepG2 viability = kills HepG2 cells in TGF-b inhibitor counter-screen | HepG2 CAGA-GFP viability, ATP luminescence, 18 h | Potency, µM (highest dose often 46.1 µM), for the others: at the top dose activity change, negative = cytotoxicity, hits mostly cytotoxic | hit rate 0.76% among 410,000 | AID 588856
#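 CellTiter-Glo luminescence gave cytotoxicity after 18 hours at 37 degrees C. The cells were HepG2 CAGA-GFP in 1% FBS DMEM, stimulated with 500 pg/mL TGF-beta after compound addition. %Activity was normalised to no-cell wells (complete cell-killing) and DMSO (no toxicity), and curves were fitted and classified.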
# DT40 TDP1 CPT = growth inhibition of DT40 Tdp1-/-;hTDP1 cells with camptothecin (screen for TDP1 inhibitors); AID 686979; hit rate 12% among 420,000; chicken DT40 Tdp1-/-;hTDP1 cells + 20 nM CPT, ATP luminescence, 48 h; Potency, µM (doses to about 46.2 µM), for the others: at the highest dose activity change, negative = growth inhibition, hits mostly inhibitors; also: % is scaled to controls: 0 for no effect and ±100 for the full control effect; nearly all actives have a fitted effect of over 55% in size
#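 Chicken DT40 Tdp1-/- cells stably complemented with human TDP1 were seeded at 400 cells/well in medium containing 20 nM camptothecin, exposed to pin-transferred compounds, and grown at 37 °C for at least 48 hr. Viability was read as ATP luminescence.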
# * hit, by the source's call; ? = inconclusive; nt = no result given. A selection: hits, their analogues and other compounds. The true share with any hit is near 17%. Calls follow the shape of the dose curve; as a rule, active = well fitted curve in the direction sought with a large enough effect; inconclusive = small, poorly fitted or top-dose-only effect, or another doubt; inactive = no such curve, though single readings can be large; an effect the other way counts as inactive or inconclusive. Potency is read from the fitted curve at half-maximal effect.
SMILES,HT1080NT lethal,TGFb SMAD3 inh,HT1080 IDH1KD tx,TDP1 cell noCPT,HepG2 viability,DT40 TDP1 CPT
CC(C)(C)NC(=O)CN(C(=O)c1snc(C(=O)NC2CCCCC2)c1N)c1ccccc1F,-11%,2%,-15%,21µM*,2%,?
O=S(=O)(Nc1ccc(-n2cccc2)cc1)c1ccc(Cl)c(Cl)c1,?,11µM*,-2%,?,-102%,?
CC(C)(C)OC(=O)N1CCN(CCNC(=O)c2ccccc2)CC1,7%,0%,9%,-1%,-4%,-11%
Cc1ccc(S(=O)(=O)Nc2ccccc2OC(C(=O)OC(C)(C)C)C(=O)OC(C)(C)C)cc1,?,nt,?,16µM*,nt,15µM*
CCOc1ccccc1NS(=O)(=O)c1ccc2oc(=O)c3ncn(C)c3c2c1,nt,?,nt,-6%,-67%,-17%
CCN1CCN(CCNC(=O)c2ccc3nc(-c4cccc(C)c4)c(-c4cccc(C)c4)nc3c2)CC1,-2%,-1%,-21%,16µM*,6%,16µM*
Cc1cccc(OC(C)C(=O)N2CCC(c3nc4ccccc4o3)CC2)c1C (stereo not drawn),nt,-22%,nt,23µM*,-32%,?
CC(=O)n1nc(-c2ccccc2)nc1NCc1ccc(N(C)C)cc1,-3%,0%,-5%,3%,-1%,12%
CN(CC(=O)NCc1ccc(F)cc1)S(=O)(=O)c1ccc2[nH]c3c(c2c1)CCCC3,nt,-2%,nt,18µM*,-3%,21µM*
Cc1ccccc1NC(=O)C(=O)NCC1(c2ccccc2)CCCC1,nt,?,nt,16µM*,5%,?
COc1ccccc1-c1sc2ccccc2c1C#Cc1ccc(N(C)C)cc1,-2%,3%,-5%,?,-3%,-23%
Cc1ccc(C)c(NC(=S)NCc2cccs2)c1,2%,-9%,2%,29µM*,-52%,?
CCOc1ccc(C(=O)NCC(c2cccs2)S(=O)(=O)c2ccccc2)cc1 (stereo not drawn),nt,-15%,nt,?,-27%,29µM*
CCC(=O)Nc1ccc2nc(C3CC3)n(Cc3ccc(C(C)(C)C)cc3)c(=O)c2c1,-5%,14%,-2%,15µM*,-25%,18µM*
O=C(O)CCCCCCC1C(=O)NC(=O)N1CCC(O)C1CCCCC1 (stereo not drawn),21%,4%,-1%,-9%,-2%,0%
COc1ccc(OCc2cc(C(=O)NC(C)Cc3cccnc3)no2)c(Cl)c1 (stereo not drawn),-2%,?,-19%,23µM*,2%,?
COc1ccc(CCNC(=O)[C@H](C)N2C(=O)N3CCc4c([nH]c5ccccc45)[C@@]3(C)C2=O)cc1OC,-2%,-17%,-1%,?,-6%,?
C=COCCNC(=S)N1CCOCCOCCN(C(=S)NCCOC=C)CCOCCOCC1,-1%,-10%,7%,-7%,-51%,-16%
Cc1c(O)c2c(c(C(=O)/C=C/c3ccccc3)c1O)OC(C)(C)C=C2,nt,11µM*,nt,11µM*,-45%,?
CCOC(=O)c1c(C)[nH]c(C)c1C(=O)COC(=O)c1ccc(OC)c(OC)c1,-3%,-2%,8%,-5%,-15%,8%
O=C(COC(=O)CCNS(=O)(=O)c1cccs1)Nc1ccccc1,-25%,-8%,7%,-5%,-28%,-20%
O=C(/C=C/c1c[nH]c2ccccc12)c1cccc2ccccc12,?,?,?,12µM*,-77%,16µM*
Cc1ccccc1CN1CCC(n2nccc2NC(=O)CCCc2ccccc2)CC1,0%,-1%,-1%,?,18µM*,?
CCOc1ccc(NC(=O)CN2CCN(Cc3ccccc3)S2(=O)=O)cc1,nt,?,nt,?,-25%,?
Cc1cc(C)n(-c2nc3cc(Cl)c(Cl)cc3nc2Nc2c(C)cccc2C)n1,nt,0%,nt,1%,-5%,9%
SMILES,HT1080NT lethal,TGFb SMAD3 inh,HT1080 IDH1KD tx,TDP1 cell noCPT,HepG2 viability,DT40 TDP1 CPT
COc1ccc(S(=O)(=O)Nc2ccc3c(c2)C(=O)N([C@H](C)CO)C[C@H](C)[C@@H](CN(C)C(=O)Nc2ccc(C(F)(F)F)cc2)OCCCC[C@H](C)O3)cc1,-22%,-13%,-12%,23µM*,-20%,?
CCCCCCCCN1C(=O)[C@H](CC(=O)N2CCC(c3ccccc3)CC2)C[C@@]2(C(=O)OC)CCCCC=C12,-2%,nt,-13%,18µM*,nt,?
Cc1noc(C)c1COC(=O)C1(c2cccc(F)c2)CCCC1,-5%,-12%,-6%,?,-1%,?
COc1cccc(C=NNC(=O)C(C)SC(C)C(=O)NN=Cc2cccc(OC)c2)c1 (stereo not drawn),-2%,1%,-3%,?,3%,-2%
CC(NC(=O)CN1C(=O)NC(Cc2ccccc2)(Cc2ccccc2)C1=O)C12CC3CC(CC(C3)C1)C2 (stereo not drawn),21µM*,-6%,?,?,-61%,?
Cc1ccc(Nc2ncnc3c2cnn3C)cc1,16%,0%,3%,?,-18%,-29%
CC1CC1C(=O)OCC(=O)Nc1ccc(S(=O)(=O)N2CCOCC2)cc1 (stereo not drawn),3%,-25%,2%,-14%,10%,-12%
Cc1ccc(/C=N/NC(=O)c2cc(-c3ccncc3)nc3ccccc23)o1,?,?,1.8µM*,2.6µM*,3%,2.9µM*
CN(Cc1nccn1C)C(=O)c1cc(COc2ccc3ncccc3c2)on1,-14%,-1%,-16%,18µM*,-7%,-42%
CCC(=O)c1c(O)cc(O)cc1O,nt,nt,nt,-27%,nt,-12%
COc1ccc(N2Cc3cccc(C(=O)Nc4ccc(F)cc4)c3C2=O)cc1,nt,8%,nt,8.2µM*,1%,10µM*
O=C1C=C(c2ccccc2Oc2ccccc2)C[C@@H](c2ccc(F)cc2)C1,?,?,?,?,-21%,?
O=C(Nc1ccc(/C=C/c2ccc(NC(=O)c3cc(S(=O)(=O)O)c4cccnc4c3O)cc2S(=O)(=O)O)c(S(=O)(=O)O)c1)c1cc(S(=O)(=O)O)c2cccnc2c1O,nt,nt,nt,-22%,nt,-23%
O=C(COC(=O)c1ccccc1Nc1ccccc1)Nc1ccccc1,-27%,1%,?,2%,-2%,-1%
CN(C)S(=O)(=O)c1ccc2c(c1)N(CC(=O)NCc1cccc(Br)c1)C(=O)CS2,nt,?,nt,?,-29%,?
